Data reported in PubChem BioAssay AID504332 (National Center for Advancing Translational Sciences (NCATS), 2011).
The whole screen tested about 350,000 compounds, of which about 31,000 (8.9%) were called active. Another 15% or so got no clear call; they are omitted. The sample as a whole holds a higher share of actives than the screen did. Unmarked numbers belong to inactive results. The call rests on the fitted dose curve; in most records, active means well fitted inhibition curve with a large enough effect; inconclusive means small, poorly fitted or top-dose-only effect; inactive means no such curve, though single readings can be large or run the other way.

The compounds below were run against Histone-lysine N-methyltransferase EHMT2 (Homo sapiens) (UniProt Q96KQ7) (assay: qHTS Assay for Inhibitors of Histone Lysine Methyltransferase G9a). Conditions: G9a H3K9 monomethylation, AlphaScreen, 2 h; series mostly up to 59 µM; activity, negative = inhibition: at the top concentration.
Chain of Histone-lysine N-methyltransferase EHMT2 (Homo sapiens) (Q96KQ7 913-1193 limits assumed): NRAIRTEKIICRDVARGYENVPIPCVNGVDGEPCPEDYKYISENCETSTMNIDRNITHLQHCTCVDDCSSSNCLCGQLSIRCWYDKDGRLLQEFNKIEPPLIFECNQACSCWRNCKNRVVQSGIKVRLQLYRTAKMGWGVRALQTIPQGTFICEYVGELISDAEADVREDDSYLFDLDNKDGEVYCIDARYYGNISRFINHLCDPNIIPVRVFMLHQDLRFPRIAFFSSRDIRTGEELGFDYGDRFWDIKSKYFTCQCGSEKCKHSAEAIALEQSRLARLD
In short: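 G9a (20 nM) was preincubated 15 min with compound, then reacted 2 h at room temperature with 500 nM biotin-H3K9 peptide and 20 µM SAM. Monomethyl-H3K9 detected by AlphaScreen using anti-H3K9me1 antibody.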
Further: nearly all actives have a fitted effect of over 75% in size.
On the % scale 0 is the no-effect control and ±100 the full control effect; potency means the concentration at half of the fitted maximal effect.

Row | SMILES | activity, negative = inhibition | Potency
1 | Cc1cc(C(F)(F)F)n2ncc(-c3ccccc3)c2n1 | -32.2% | –
2 | N#CCCN(C(=O)COC(=O)c1ccc(S(=O)(=O)N2CCCCCC2)cc1)c1ccccc1 | -22% | –
3 | Cc1ccc(C)c(N2CCN(CCCNC(=O)Nc3ccc(Cl)cc3)CC2)c1 | -40.9% | –
4 | CC(C)C(=O)Nc1nc2c(s1)CC(C(C)(C)C)CC2 (stereo unspecified) | -22.5% | –
5 | COc1ccc(-c2noc(CCC(=O)N(C)c3ccccc3C)n2)cc1 | 7.21% | –
6 | CCC1=Nc2cc(C(=O)NCCCOC(C)C)ccc2Sc2ccc(C)cc21 | 1.84% | –
7 | CCOC(=O)c1ccc(Nc2cc(C)nc3nc(C)nn23)cc1 | – | 79.4 µM (active)
8 | COc1ccc(/C=C/C(=O)c2ccc(NS(=O)(=O)c3ccc(C)cc3)cc2)cc1O | -14.7% | –
9 | Cc1ccc(C)c(NC(=S)NNC(=S)Nc2ccc(C(C)C)cc2)c1 | – | 31.6 µM (active)
10 | COc1ccc(S(=O)(=O)N2CCCC2CNC(=O)C(=O)NC2CC2)cc1 (stereo unspecified) | 4.18% [at 0.501 µM] | –
11 | CCCCC(=O)Nc1ccc(C(=O)NCCCn2ccnc2)cc1 | – | 12.6 µM (active)
12 | O=C(OCC(=O)N1CCCC1)c1ccc(Cl)nc1 | 4.27% | –
13 | Cc1csc(=NC(=O)c2ccccc2)n1CCO | -1.86% | –
14 | CCOc1ccc(N2C(=O)CC(N(CCc3ccc(OC)c(OC)c3)C(=S)Nc3ccccc3)C2=O)cc1 (stereo unspecified) | 1.28% | –
15 | COc1ccc(C(=O)Nc2ccc(F)cc2F)cc1 | 29.4% [at 12.7 µM] | –
16 | CC(=O)c1ccc(NC(=O)c2nc3nc(C)cc(C(F)F)n3n2)cc1 | 5.77% | –
17 | COc1ccc(-c2cn(-c3ccc(OC)cc3)c(=S)[nH]2)cc1 | – | 1.41 µM (active)
18 | COc1ccc(-c2noc(CSc3nnc(-c4ccccc4)n3-c3ccc(F)cc3)n2)c(OC)c1 | -7.39% | –
19 | CCCc1ccc(OCC(O)CN2CCN(C(=O)OCC)CC2)cc1 (stereo unspecified) | 15.7% [at 102 µM] | –
20 | Cc1ccc(-n2c(N)c(C(=O)N3CCOCC3)sc2=S)c(C)c1 | – | 7.94 µM (active)
21 | CC(C)(C)C(=O)CSc1ccc(S(=O)(=O)N2CCCC2)cn1 | -13.9% [at 2.33 µM] | –

Row | SMILES | activity, negative = inhibition | Potency
22 | CCOC(=O)CNC(=O)c1nn(-c2cccc(OC)c2)c(=O)c2ccccc12 | -38.4% | –
23 | Cc1cc2c(cc1C)[n+](C)cn2CC(O)COCC1CC=CCC1 (stereo unspecified) | – | 39.8 µM (active)
24 | CCc1cccc(NC(=O)c2cc(-c3ccccc3)n[nH]2)c1 | -26.5% | –
25 | Cc1ccc(S(=O)(=O)N(C)C)cc1NC(=O)COC(=O)c1c(C)noc1C | -6.63% | –
26 | O=c1[nH]oc(O)c1-c1ncc(C(F)(F)F)cc1Cl | – | 44.7 µM (active)
27 | CCCCn1c(N)c(N(CC)C(=O)/C=C/c2ccco2)c(=O)[nH]c1=O | -6.99% | –
28 | FC(F)(F)c1cccc(Nc2ncnc3ccccc23)c1 | 8.16% [at 12.7 µM] | –
29 | O=c1c2ccccc2n(Cc2cccc(Cl)c2)c(=O)n1Cc1ccccc1 | 3.21% | –
30 | c1n[nH]c(NCc2ccc3c(c2)OCO3)n1 | -1.38% | –
31 | CCOC(=O)C1=C(C)NC(=O)NC1c1ccccc1 (stereo unspecified) | -1.24% [at 102 µM] | –
32 | O=C1Nc2ccccc2/C1=C/c1ccnc2ccccc12 | 3.63% [at 102 µM] | –
33 | CNC(=S)N/N=C/c1cn(Cc2ccc(C)cc2)c2ccccc12 | – | 44.7 µM (active)
34 | COc1ccccc1CN1CCC(CNC(=O)c2cnn(-c3ccccc3Cl)c2C2CCN(C(=O)OC(C)(C)C)CC2)CC1 | -8.35% | –
35 | O=C(N/N=C/c1ccc2c(c1)OCO2)C(=O)N1CCCC1 | 5.14% [at 102 µM] | –
36 | Cc1n[nH]c(=O)c2c(NC(=O)COC(=O)c3ncc(Cl)c(Cl)c3Cl)oc(C)c12 | 5.9% [at 0.501 µM] | –
37 | O=C(CCSCc1ccccc1F)N1CCN(c2ccc(Cl)cc2)CC1 | -1.72% | –
38 | c1ccc(-n2nnnc2N2CCOCC2)cc1 | -32.7% [at 102 µM] | –
39 | COc1ccc(CNC(=O)CSc2n[nH]c(-c3ccc(F)cc3)n2)cc1 | 0.544% | –
40 | CC(C)Nc1ccc(-n2nc3ccccc3[n+]2[O-])cc1 | 12.3% [at 102 µM] | –
41 | O=C(CNC(=O)c1ccccc1Br)NCCSc1ccc(Br)cc1 | -0.242% [at 102 µM] | –
42 | Cc1cccc(-n2c(SCC(N)=O)nc3c(oc4ccccc43)c2=O)c1 | 8.13% | –

Row | SMILES | activity, negative = inhibition | Potency
43 | NC(=O)C(=O)N/N=C/c1ccc([N+](=O)[O-])o1 | 26.4% | –
44 | COc1cccc(Nc2nc3ccccc3c3nncn23)c1 | 3.66% | –
45 | CCN(CC)CCNC(=O)c1cc2c(=O)oc3ccc(C)cc3c2s1 | 6.68% | –
46 | Cc1ccc(NC(=O)CCNC(=O)c2ccc([N+](=O)[O-])cc2)cc1S(=O)(=O)N1CCOCC1 | -13.1% [at 12.7 µM] | –
47 | COc1ccc(Cl)cc1NC(=O)CCC(=O)c1ccc(C)cc1 | 0.463% | –
48 | NC(=O)NC(=O)C(OC(=O)CCNS(=O)(=O)c1ccccc1)c1ccccc1 (stereo unspecified) | -49.4% | –
49 | O=C(NNc1ccccn1)c1ccc(Cl)nc1 | – | 3.55 µM (active)
50 | Cc1cc(NC(=O)CSc2nnc(Nc3ccccc3F)s2)no1 | 1.03% [at 102 µM] | –
51 | COc1cccc(CNC(=O)Cc2csc3nc(-c4ccccc4)cn23)c1 | 5.25% | –
52 | COc1ccc(NC(=O)C2CCCN(S(=O)(=O)c3c(C)[nH]c(=O)[nH]c3=O)C2)c(OC)c1 (stereo unspecified) | 3.84% | –
53 | Cc1ccc(CSc2oc(-c3cccs3)nc2S(=O)(=O)c2ccc(C)cc2)cc1 | -0.9% | –
54 | O=S(=O)(c1ccc(-c2ccno2)s1)N1CCCCC1 | 100% [at 102 µM] | –
55 | CN(C(=O)CSc1nc2ccc(NC(=O)COc3ccccc3)cc2s1)c1ccccc1 | -35% | –
56 | COc1cccc(CNC(=O)C(=O)NCC(c2cccs2)S(=O)(=O)c2ccccc2)c1 (stereo unspecified) | 9.87% | –
57 | Cc1ccc(N=C2NC(=O)/C(=C/C=C/c3ccco3)S2)cc1C | – | 10 µM (active)
58 | Cc1cccc(-n2ncc(C(=O)N3CCC(C)CC3)c2C2CCN(C(=O)OC(C)(C)C)CC2)c1 | -23.8% | –
59 | CC(C)Sc1nnc([C@H](Cc2ccccc2)NC(=O)OC(C)(C)C)o1 | – | 35.5 µM (active)
60 | O=C(Cc1ccccc1)N1CCN(S(=O)(=O)c2ccc([N+](=O)[O-])cc2)CC1 | 0.141% [at 102 µM] | –
61 | CCc1cc(C(=O)Nc2nnc(C3CC3)s2)sc1C | 5.21% [at 12.7 µM] | –
